According to PubChem BioAssay:
Measured potencies and affinities stand elsewhere. The source made the active and inactive calls.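 How the source made its calls: active means primary screen inhibitor hit that blocks the TRPC4 channel at some tested dose, yielding a dose curve; inactive means the rest.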

Target: Short transient receptor potential channel 4 (Mus musculus) (UniProt Q9QUQ5)
Assay: mouse TRPC4 channel inhibitors, dose response, cell-based, HEK293 TRPC4/mu-opioid, Fluo-4 calcium (AID 434942)
Settings: HEK293 TRPC4/mu-opioid cells, DAMGO-evoked Fluo-4 calcium ratio; series mostly up to 20 µM

Chain of Short transient receptor potential channel 4 (Mus musculus) (Q9QUQ5 whole entry, looked up): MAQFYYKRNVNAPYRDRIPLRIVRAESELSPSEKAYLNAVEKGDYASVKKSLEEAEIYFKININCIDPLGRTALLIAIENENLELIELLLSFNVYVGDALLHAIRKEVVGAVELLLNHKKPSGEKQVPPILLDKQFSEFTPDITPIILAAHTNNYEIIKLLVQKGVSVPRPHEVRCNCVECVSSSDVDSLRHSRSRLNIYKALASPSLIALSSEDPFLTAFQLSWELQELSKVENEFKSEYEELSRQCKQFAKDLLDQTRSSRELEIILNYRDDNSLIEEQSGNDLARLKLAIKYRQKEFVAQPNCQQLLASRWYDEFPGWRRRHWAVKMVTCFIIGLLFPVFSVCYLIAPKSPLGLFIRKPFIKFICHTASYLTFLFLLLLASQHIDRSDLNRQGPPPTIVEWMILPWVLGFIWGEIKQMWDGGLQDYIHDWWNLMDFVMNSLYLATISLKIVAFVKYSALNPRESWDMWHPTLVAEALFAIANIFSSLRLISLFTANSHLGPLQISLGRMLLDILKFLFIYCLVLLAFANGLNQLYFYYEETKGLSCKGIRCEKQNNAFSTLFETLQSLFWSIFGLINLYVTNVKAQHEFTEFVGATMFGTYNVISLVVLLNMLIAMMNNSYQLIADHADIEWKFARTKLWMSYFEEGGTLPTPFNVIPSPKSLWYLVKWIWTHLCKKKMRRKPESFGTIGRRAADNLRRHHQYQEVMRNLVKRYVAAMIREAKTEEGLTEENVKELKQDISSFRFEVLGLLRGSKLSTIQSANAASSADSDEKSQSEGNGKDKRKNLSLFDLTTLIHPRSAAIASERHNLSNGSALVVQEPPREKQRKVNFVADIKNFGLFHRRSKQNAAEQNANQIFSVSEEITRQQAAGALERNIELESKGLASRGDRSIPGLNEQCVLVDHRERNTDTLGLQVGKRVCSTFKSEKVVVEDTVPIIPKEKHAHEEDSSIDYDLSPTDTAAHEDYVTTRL

outcome, inactive:
COc1ccc(C(CCNCc2ccc(N(C)C)cc2)c2ccccc2)cc1 (stereo not drawn), COc1ccc(C(=O)NNC(=S)NC(=O)c2cccs2)cc1, Cc1cccc(C(=O)NC(=S)NNC(=O)Cc2ccccc2)c1, COc1ccc(CC(=O)NCC(c2ccc(OC)cc2)N(C)C)cc1 (stereo not drawn), COc1cccc(C(=O)NC2CCCN(C3Cc4ccccc4C3)C2)c1OC (stereo not drawn), NC(=O)C1CCCN(CCc2ccccc2)C1 (stereo not drawn), CNC[C@H](Cc1ccccc1)NC[C@@H](Cc1cccc2ccccc12)NCCc1ccc(C)cc1, O=C(CC1C(=O)NCCN1Cc1cccc(Oc2ccccc2)c1)NCCc1ccccn1 (stereo not drawn), COc1ccccc1/C=C/CN1CCCC(CCC(=O)NCc2ccccc2F)C1 (stereo not drawn), C=CCn1c(/N=C/c2ccc(N(C)C)cc2)nc2ccccc21, Cc1oc(-c2ccccc2Cl)nc1CS(=O)CC(=O)NCCCN1CC(C)CC(C)C1 (stereo not drawn), COc1ccc(CN2CCC(N(CCc3ccccc3)Cc3ccccc3)CC2)c(OC)c1, O=C(NC(=S)NNC(=O)c1ccccc1[N+](=O)[O-])c1ccc(Br)cc1, O=C(NC1CCN(Cc2ccccc2)CC1)C12CC3CC(CC(C3)C1)C2, CCCN1CCN(C(=O)Cn2c(=O)oc3cc(S(=O)(=O)NCc4ccccc4)ccc32)CC1, Cn1c2ccccc2c(=O)c2c(=O)n(C3CCCCC3)c(-c3ccco3)nc21, OCCC1CN(Cc2ccccc2-c2ccco2)CCN1Cc1ccccc1 (stereo not drawn), CCN1CCCC1CNS(=O)(=O)c1c(C)cc(C)cc1C (stereo not drawn)
